# Structures can show the parent of a compound that is named as a salt.
# System: HL-1
# Test: relative cell viability (CellTiter-Glo) vs DMSO control (% of DMSO control); higher = more viable cells
# Method in brief: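 Cell viability, normalised to vehicle-treated control cells, was read by CellTiter-Glo luminescence. For this, HL-1 mouse atrial cardiomyocytes were plated at 1000 cells per well in 384-well plates alongside compounds at 40, 200, 1000 or 5000 nM in 0.01% DMSO. After a day, plates either spent 48 h in a hypoxic workstation at 1% O2 and then 24 h reoxygenating in a normal incubator, or remained in normoxia for the same period.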
# [1] = oxygen condition: hypoxia 48 h (1% O2) + reoxygenation 24 h, 40 nM
# [2] = oxygen condition: hypoxia 48 h (1% O2) + reoxygenation 24 h, 200 nM
# [3] = oxygen condition: hypoxia 48 h (1% O2) + reoxygenation 24 h, 1000 nM
# [4] = oxygen condition: hypoxia 48 h (1% O2) + reoxygenation 24 h, 5000 nM
# [5] = oxygen condition: normoxia 72 h, 40 nM
# [6] = oxygen condition: normoxia 72 h, 200 nM
# [7] = oxygen condition: normoxia 72 h, 1000 nM
# [8] = oxygen condition: normoxia 72 h, 5000 nM
Compound,relative cell viability [1],relative cell viability [2],relative cell viability [3],relative cell viability [4],relative cell viability [5],relative cell viability [6],relative cell viability [7],relative cell viability [8]
CCCc1ncc(C[n+]2ccccc2C)c(N)n1 [Amprolium HCl],104,104,108,110,97.4,104,110,100
CCCN[C@H]1CCc2nc(N)sc2C1 [Pramipexole dihydrochloride monohydrate],103,98.2,99.8,107,99,105,101,110
CCN(CC)CCOC(=O)C(c1ccccc1)c1ccccc1 [Adiphenine HCl],99.1,94.2,102,108,101,97.4,101,110
CCOC(=O)C1=C(C)NC(C)=C(C(=O)OC)C1c1cccc(Cl)c1Cl (stereo not drawn) [Felodipine],101,105,88.9,98.7,99.1,101,98,101
N[C@H](Cc1ccccc1)C(=O)O [D-Phenylalanine],103,99.4,109,111,92,101,108,116
CS(=O)(=O)OCCCCOS(C)(=O)=O [Busulfan],108,102,103,107,104,103,97.4,120
CN[C@@H]1[C@H](O)[C@H](NC)[C@H]2O[C@@]3(O)C(=O)C[C@@H](C)O[C@H]3O[C@@H]2[C@H]1O [Spectinomycin  hydrochloride],105,102,102,109,107,86.5,101,101
CCOc1cc(N)c(Cl)cc1C(=O)NCC1CN(Cc2ccc(F)cc2)CCO1 (stereo not drawn) [Mosapride citrate],105,106,104,104,104,109,103,109
COc1cc(C(C)=O)ccc1OCCCN1CCC(c2noc3cc(F)ccc23)CC1 [Iloperidone],108,104,107,107,99.6,109,119,109
Nc1ccn([C@@H]2O[C@H](CO)[C@@H](O)C2(F)F)c(=O)n1 [Gemcitabine HCl],3.53,3.99,3.86,3.72,3.77,4.75,3.77,3.39
CNS(=O)(=O)CCc1ccc2[nH]cc(C3CCN(C)CC3)c2c1 [Naratriptan HCl],97.1,103,105,108,103,103,97.6,111
CCc1ccc(CCOc2ccc(CC3SC(=O)NC3=O)cc2)nc1 (stereo not drawn) [Pioglitazone hydrochloride],106,97.2,103,106,94.5,97.9,101,103
Cc1nc(Nc2ncc(C(=O)Nc3c(C)cccc3Cl)s2)cc(N2CCN(CCO)CC2)n1 [Dasatinib],71.8,87.1,80.2,90.2,85.9,88.5,82.1,89.2
Cc1cccc(CN2CCN(C(c3ccccc3)c3ccc(Cl)cc3)CC2)c1 (stereo not drawn) [Meclizine 2HCl],101,108,98.5,107,101,109,111,103
C[C@@]12C[C@@]3(O)O[C@@H](O1)[C@]1(COC(=O)c4ccccc4)[C@H]3C[C@@]12O[C@@H]1O[C@H](CO)[C@@H](O)[C@H](O)[C@H]1O [Paeoniflorin],106,102,108,118,107,111,109,118
COCCc1ccc(OCC(O)CNC(C)C)cc1 (stereo not drawn) [Metoprolol tartrate],101,98,105,111,77.9,103,103,111
CCCN(CCC)S(=O)(=O)c1ccc(C(=O)O)cc1 [Probenecid],103,109,108,110,101,104,109,115
COc1ccc2cccc(CCNC(C)=O)c2c1 [Agomelatine],96.1,109,84.5,113,94.3,90.4,132,111
NCCc1c[nH]cn1 [Histamine Phosphate],99.7,101,96.7,108,98.8,101,97.7,109
COC(=O)N[C@H](C(=O)N[C@@H](Cc1ccccc1)[C@@H](O)CN(Cc1ccc(-c2ccccn2)cc1)NC(=O)[C@@H](NC(=O)OC)C(C)(C)C)C(C)(C)C [Atazanavir sulfate],104,101,105,108,101,97,98.5,116
COc1ccc(CC(C)NCC(O)c2ccc(O)c(NC=O)c2)cc1 (stereo not drawn) [Formoterol hemifumarate],100,98.7,102,111,104,106,98.9,106

# Reference: the supplement of paper PMC8371130
